NPC1 promoter act – qHTS Assay for NPC1 Promoter Activators; Huh7 NPC1 promoter luciferase reporter, 24 h; Potency, µM (series often up to 9.22 µM), inactives show at the highest dose activation, hits mostly activators; actives 2.4% (n = 320,000); AID 485313, 2010; further: % of control where 0% means no effect; nearly all actives have a fitted effect of over 60% in size
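NPC1 promoter–luciferase Huh7 cells; 24 h compound; luminescence.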
ELG1 repair inh – qHTS screen for small molecules that inhibit ELG1-dependent DNA repair in human embryonic kidney (HEK293T) cells expressing luciferase-tagged ELG1. HEK293T ELG1-luciferase reporter, luminescence, 16 h; DNA damage induced by 5-fluorouridine. Potency, µM (titrated, usually from 46.1 µM), for the others: at the top dose activity change, negative = inhibition, actives largely listed as inhibitors. actives 2.3% (n = 330,000); further: on the % scale 0 is the no-effect control and ±100 the full control effect; nearly all actives have a fitted effect of over 55% in size
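Cells (2,000 per well) received 5-fluorouridine plus test compound or DMSO and were incubated 16 hr at 37 °C, 5% CO2. Luciferase activity was read by luminescence 30 min after ONE-Glo addition; signal suppression marked inhibition of damage-induced ELG1 function.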
ELG1 genotox – qHTS screen for small molecules that induce genotoxicity in human embryonic kidney (HEK293T) cells expressing luciferase-tagged ELG1 | Potency, µM (series often up to 46 µM), without a hit: at the highest dose activity change, positive = activation, actives largely listed as activators | actives 1.3% (n = 330,000) | HEK293T ELG1-luciferase reporter, luminescence, 16 h | AID 504466, 2011; further: % of control where 0% means no effect; nearly all actives have a fitted effect of over 60% in size
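Step 1: seed 2,000 HEK293T ELG1-luciferase cells per well. Step 2: add compound or DMSO, incubate 16 hr at 37 °C. Step 3: ONE-Glo, 30 min at room temperature, read luminescence.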
SMN2 splice up – qHTS Assay for Enhancers of SMN2 Splice Variant Expression; HEK293 SMN2-luciferase splicing reporter, luminescence, 30-36 h; Potency, µM (titrated, usually from 46.1 µM), for inactives: at the highest dose activity change, positive = activation, actives largely listed as activators; actives 2.8% (n = 210,000); further: % of control where 0% means no effect; nearly all actives have a fitted effect of over 55% in size
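qHTS luciferase splicing reporter: luminescence rises when SMN2 exon 7 is included in transfected HEK293 cells. Compound exposure lasted 30-36 h at 37C, with 4.5 mM final sodium butyrate as control, followed by a ONE-Glo read.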
Rab9 promoter act – qHTS Assay for Rab9 Promoter Activators | Huh7 Rab9 promoter-luciferase reporter, luminescence, 24 h | Potency, µM (highest dose often 9.22 µM), for inactives: at the top dose activation, negative = inhibition, hits mostly activators | actives 2.8% (n = 320,000) | AID 485297, 2010; further: % of control where 0% means no effect; nearly all actives have a fitted effect of over 60% in size
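Using Huh7 cells stably transfected with Rab9 promoter–luciferase, compounds were incubated 24 h at 37 °C, 5% CO2; luciferase luminescence was read 10 min after reagent addition.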
FLuc modulator – qHTS profiling assay for firefly luciferase inhibitor/activator using purifed enzyme and Km concentrations of substrates (counterscreen for miR-21 project); Potency, µM (highest dose often 57.5 µM), for inactives: at the top dose activity change, negative = inhibition, actives largely listed as inhibitors; purified FLuc, Km substrates, luminescence inhibition; Luciferin 4-monooxygenase (Photinus pyralis), P08659; actives 6.9% (n = 360,000);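 further: plate controls were vehicle for no effect and reference inhibitor for full effect; nearly all actives have a fitted effect of over 55% in size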
Target sequence (P08659 whole entry, looked up): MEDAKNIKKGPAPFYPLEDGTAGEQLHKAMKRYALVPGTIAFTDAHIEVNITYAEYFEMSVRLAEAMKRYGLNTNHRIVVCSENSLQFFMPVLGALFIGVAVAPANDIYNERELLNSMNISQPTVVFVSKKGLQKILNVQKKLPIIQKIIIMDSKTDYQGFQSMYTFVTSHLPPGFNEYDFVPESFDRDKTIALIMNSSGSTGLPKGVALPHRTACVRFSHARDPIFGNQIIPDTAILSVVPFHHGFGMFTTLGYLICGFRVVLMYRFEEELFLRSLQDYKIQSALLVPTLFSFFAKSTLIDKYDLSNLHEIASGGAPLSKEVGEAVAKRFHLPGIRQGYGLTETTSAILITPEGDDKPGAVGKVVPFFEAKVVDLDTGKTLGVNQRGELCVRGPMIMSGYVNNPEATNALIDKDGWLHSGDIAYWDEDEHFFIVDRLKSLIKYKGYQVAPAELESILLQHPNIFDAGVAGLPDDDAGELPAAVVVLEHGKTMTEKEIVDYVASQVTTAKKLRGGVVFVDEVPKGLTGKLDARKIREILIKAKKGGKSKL
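Purified P. pyralis luciferase (10nM final) with 10uM D-luciferin and 10uM ATP (Km levels) in 50mM Tris acetate pH 7.5, 10mM Mg acetate, 0.01% Tween-20, 0.05% BSA; qHTS 6-point titration, ~60 µM downward; luminescence read.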
* marks the source's active call; other numbers are inactive results; u = inconclusive; x = no result given; [ ] = dose if it differs, or a comment. The list is not random: actives were taken first. Their share in the collection is about 9.2%. The call rests on the fitted dose curve; in most records, active means well fitted curve in the direction sought with a large enough effect; inconclusive means small, poorly fitted or top-dose-only effect, or another doubt; inactive means no such curve, though single readings can be large; an effect the other way counts as inactive or inconclusive. Potency means the concentration at half of the fitted maximal effect.

SMILES	NPC1 promoter act	ELG1 repair inh	ELG1 genotox	SMN2 splice up	Rab9 promoter act	FLuc modulator
COc1nc(N/N=C/c2ccc(-c3cccc([N+](=O)[O-])c3)o2)nc(N2CCOCC2)n1	0%	2.3µM*	2%	-20%	-2%	-5%
O=C(CNS(=O)(=O)/C=C/c1ccccc1)OC1CCOC1=O (stereo not drawn)	-2%	-6%	0%	9%	-3%	-2%
Cc1ccc(-c2nc(-c3ccccc3)no2)cc1	1µM*	u	0.65µM*	8%	1.3µM*	0.21µM*
N#C/C(=C/c1ccc(N2CCCCC2)o1)C(=O)Nc1ccc(Cl)cc1	2µM*	u	2.3µM*	3.2µM*	2.2µM*	0.6µM*
COc1ccc(/C=N/NC(=O)CSCC(=O)Nc2ccccc2)cc1OC	0%	-20%	1%	x	4%	-23%
Cc1cc(/C=C2\SC(N)=NC2=O)c(C)n1-c1ccccc1	1.4µM*	u	7.3µM*	13µM*	2.8µM*	0.38µM*
CCOc1ccc(-c2c(C)nn3c(C)c(C(=O)NCCc4ccc(C)cc4)cnc23)cc1OCC	x	x	x	x	x	-1%
CN(C)c1ccc(NC(=O)Nc2cccc3ccccc23)cc1	28%	u	16%	12%	u	2.7µM*
CCOc1ccccc1-n1c(=S)sc2c(=O)n(-c3ccccc3)c(=S)[nH]c21	1%	10%	22%	-45%	-4%	u
CCOC(=O)N1CCN(C(=O)c2cc(-c3ccncc3)nc3ccccc23)CC1	-19%	u	0%	x	-14%	2%
S=C(Nc1ccccc1Cl)N1CCC(c2ccccc2)C1 (stereo not drawn)	3.5µM*	u	u	13µM*	2.8µM*	24µM*
CC1CC2C3CCC4=CC(=O)C=C[C@@]4(C)[C@]3(F)C(O)C[C@]2(C)[C@]1(O)C(=O)CO (stereo partly drawn)	x	x	x	1%	x	x
O=C(NNC(=O)c1cccc(-n2cnnn2)c1)c1ccccc1	-2%	6%	15%	-3%	-1%	1%
CCOc1ccc(-c2csc(/C(C#N)=C\c3ccc(O)c([N+](=O)[O-])c3)n2)cc1	-5%	13µM*	-10%	-93%	-2%	4.3µM*
Cc1ccc(C(=S)N2CCN(Cc3ccccc3)CC2)s1	-4%	6%	-5%	-20%	2%	u
COc1cc(NC(=O)C2CCC(CNc3c(N4CCC(C)CC4)c(=O)c3=O)CC2)cc(OC)c1 (stereo not drawn)	-2%	u	u	-5%	1%	-1%
Cc1sc(NC(=O)Nc2ccccc2)c(C(N)=O)c1C	u	u	9%	x	2µM*	7.6µM*
O=C(NCCc1ccccc1)c1cnc2ccccn2c1=O	0.89µM*	u	21%	4µM*	0.56µM*	11µM*
COc1cc(/C=C/C(=O)O)cc(S(=O)(=O)N2CCc3ccccc3C2)c1OC	0%	-12%	2%	-9%	1%	-12%
CCOC(=O)C1=C(C)NC(=S)NC1c1ccc(-c2cccc(Cl)c2C)o1 (stereo not drawn)	-8%	21µM*	-7%	-24%	-12%	1%
CN(C)c1ccc(N=Cc2nc(-c3ccccc3)oc2OC(=O)c2cccc(Br)c2)cc1	u	u	u	16µM*	28%	u
CCOC(=O)C1CCN(c2ncnc3c2[nH]c2cccc(OC)c23)CC1	0%	u	-16%	5%	5%	-19%
COCCCNC(=O)c1sc2nc(C)c(C(=O)Nc3ccc(C)cc3C)c(-c3ccc(Br)cc3)c2c1N	x	x	x	-9%	x	-12%
Cc1cc2nc(CO)[nH]c2cc1C	-1%	22%	5%	x	-4%	-10%
C/C(=N\Nc1ccc2nncn2n1)c1ccccn1	-14%	1.2µM*	u	x	-27%	-12%
SMILES	NPC1 promoter act	ELG1 repair inh	ELG1 genotox	SMN2 splice up	Rab9 promoter act	FLuc modulator
Cc1cc(=S)nc(-c2ccccn2)[nH]1	0%	u	3%	x	-1%	-3%
N#CCc1c(C#N)c(N)nc(N2CCN(S(=O)(=O)c3ccccc3)CC2)c1C#N	-1%	9.2µM*	0%	-1%	0%	3%
COc1ccc(S(=O)(=O)N2CCOCC2)cc1NC(=O)c1cc(C)oc1C	-4%	2%	0%	x	-1%	4%
CCN(c1ccccc1)c1ncnc2c1cnn2-c1ccc(OC)cc1	x	x	x	x	x	6.7µM*
COc1ccc(CCN2C(=O)c3[nH]nc(-c4ccccc4O)c3C2c2ccccc2)cc1OC (stereo not drawn)	0%	13µM*	-19%	-17%	0%	12%
Cc1cccc2nc(-c3ccco3)c(Nc3ccccc3)n12	-1%	u	-8%	-52%	-1%	u
CC(C)CC(=O)Nc1nnc(SCc2cc(=O)n3ccccc3n2)s1	x	x	x	x	x	-7%
COc1ccc(-c2cc(C(=O)NCCCn3ccnc3)c3ccccc3n2)c(OC)c1	-2%	-8%	3%	x	-2%	-4%
CCCCC/C=C\C/C=C\C/C=C\C=C\[C@@H](O)CCCC(=O)O	x	x	x	-4%	x	x
CCOc1ccc(NC(=O)c2sc3nc4c(cc3c2N)CCCCCC4)cc1	x	x	x	7%	x	6%
O=C(Nc1ncccc1O)c1ccc(Oc2ccccc2)cc1	1.8µM*	u	9.2µM*	x	2.8µM*	6.7µM*
COc1cccc(CN(C)C(=O)c2ccccc2Sc2ccccc2C#N)c1OC	0.32µM*	u	12%	x	0.45µM*	8.5µM*
NC(=O)C1CCCN(C(=O)c2ccc(-c3cccc(Cl)c3Cl)o2)C1 (stereo not drawn)	u	u	u	x	u	9.5µM*
Cc1oc(-c2ccc(Cl)cc2)nc1CN1CCCC(C(=O)NCc2ccccn2)C1 (stereo not drawn)	0%	u	-3%	-12%	-2%	2%
Cc1ccc(CN(C(=O)CNC(=O)c2cccs2)C(C(=O)NCC2CCCO2)c2ccccc2)cc1 (stereo not drawn)	0%	9.2µM*	-8%	u	-1%	1%
COCCn1c(SCC(=O)c2[nH]c(C)c(C(C)=O)c2C)nc2ccccc21	-3%	26µM*	-2%	-12%	1%	-1%
Cc1ccc(NC(=O)N/C=C/c2ccc(Cl)cc2)cc1	u	27%	-2%	-18%	x	-7%
C=CCN=C(NC#N)SC	-5%	10%	2%	x	1%	2%
